The source of these data is the supplement of paper PMC11865577.

Assay in all cases: normalised indicator fluorescence (fraction of RNA + indicator signal without compound); higher = less displacement of indicator (weaker competition)
Settings in all cases: compound concentration: 5 uM, 30 min

Assay [1] has as its system SARS-CoV-2 low-rank motif (SARS-low). An outline of the steps: (§1)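 Indicator fluorescence, corrected by subtracting the buffer-plus-indicator blank and normalized to the RNA-plus-indicator signal without compound, is given as the mean of two independent experiments. The buffer was 20 mM phosphate pH 7.0, 20 mM NaCl and 80 mM KCl, with TO-PRO-1 or TO-PRO-3 and RNA in 96-well plates. Plates were read 30 min after compound addition (about 5 uM final) on an Infinite 200 PRO, exciting at 485 or 620 nm.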

Assay [2] relates to hsa-mir-191 loop. An outline of the steps: as §1
The test system of assay [3] is hsa-mir-21 loop. In short, it runs like this: as §1
For assay [4], the system named is hsa-mir-221 loop. An outline of the steps:
as §1

In assay [5] the test system is hsa-mir-374a loop. In short, it runs like this: as §1
Assay [6] deals with hsa-mir-6850 loop. In short, it runs like this:
as §1

Where [7] appears, read: indicator: TO-PRO-1 0.1 uM, RNA concentration: 0.1 uM.
Setting [8] is: indicator: TO-PRO-3 0.5 uM, RNA concentration: 0.5 uM.

The structures appear in SMILES notation. Counter-ions that a name gives are not always drawn.

Take `C1CCN2C[C@@H]3C[C@@H](CN4CCCC[C@@H]34)[C@H]2C1` [(-)-Sparteine sulfate pentahydrate]: the results for the normalised indicator fluorescence in assay [1] (setting [7]) and in assay [1] (setting [8]) were 1.05 and 0.993, respectively.

Turning to `COC1=C2C[C@@H](C)C[C@H](OC)[C@H](O)[C@@H](C)/C=C(\C)[C@H](OC(N)=O)[C@@H](OC)/C=C\C=C(/C)C(=O)NC(=CC1=O)C2=O` [Geldanamycin], the normalised indicator fluorescence turned out to be 1.15 in assay [1] (setting [7]) and 1.36 in assay [1] (setting [8]).

On to `NC(=O)c1ccc(N(C(N)=O)c2c(F)cccc2F)nc1-c1ccc(F)cc1F`, for which the figures for the normalised indicator fluorescence in assay [1] (setting [7]) and in assay [1] (setting [8]) were 1.28 and 1.21, respectively.

For the compound `N=C(NCCCCCCNC(=N)NC(=N)Nc1ccc(Cl)cc1)NC(=N)Nc1ccc(Cl)cc1` [Chlorhexidine], the normalised indicator fluorescence in assay [1] (setting [7]) is 1.11; in assay [1] (setting [8]) it was 1.16.

`CC1=C[C@]2(O)O[C@@]3(CC2=C(C)C)[C@@H](C)CC[C@@H]13` [Curcumenol]: the normalised indicator fluorescence was found to be 1.11 in assay [1] (setting [7]) and 1.05 in assay [1] (setting [8]).

Take `O=c1ccc2ccc(O)c(O)c2o1` [Daphnetin]: the normalised indicator fluorescence in assay [1] (setting [7]) was 1.04; in assay [1] (setting [8]) it was 0.935.

With `COc1ccc(-c2nc(-c3cc(C(F)(F)F)cc(C(F)(F)F)c3)n(Cc3ccc(C(N)=O)cc3)c2-c2ccc(OC)cc2)cc1` [Apoptozole], the normalised indicator fluorescence is 1.12 in assay [1] (setting [7]) and 1.14 in assay [1] (setting [8]).

Regarding `CC(C)(O)[C@@H]1CC[C@](C)([C@H]2[C@@H](O)C[C@@]3(C)[C@@H]4C[C@H](O)[C@H]5C(C)(C)[C@@H](O[C@@H]6OC[C@@H](O)[C@H](O)[C@H]6O[C@@H]6O[C@H](CO)[C@@H](O)[C@H](O)[C@H]6O)CC[C@@]56C[C@@]46CC[C@]23C)O1` [Astragaloside III], the normalised indicator fluorescence in assay [1] (setting [7]) was 1.03; in assay [1] (setting [8]) it was 0.988.

Consider `NNC(=O)c1ccncc1` [Isoniazid], for which the normalised indicator fluorescence in assay [1] (setting [7]) came to 1.12; in assay [1] (setting [8]), 1.13.

For the compound `C[C@H](CCC(=O)NCCS(=O)(=O)O)[C@H]1CC[C@H]2[C@@H]3[C@@H](O)C[C@@H]4C[C@H](O)CC[C@]4(C)[C@H]3CC[C@]12C` [Tauroursodeoxycholic Acid], the normalised indicator fluorescence in assay [1] (setting [7]) is 1.21; in assay [1] (setting [8]), 1.52.

In the case of `CCNC(=O)c1noc(-c2cc(C(C)C)c(O)cc2O)c1-c1ccc(CN2CCOCC2)cc1` [Luminespib], the normalised indicator fluorescence in assay [1] (setting [7]) amounted to 1.01; in assay [1] (setting [8]) it was 1.09.

Take `CC(C)OC(=O)CCC/C=C\C[C@@H]1[C@@H](CC[C@@H](O)CCc2ccccc2)[C@H](O)C[C@@H]1O` [Latanoprost]: the normalised indicator fluorescence was 1.12 in assay [1] (setting [7]) and 1.2 in assay [1] (setting [8]).

Consider `COC1=CC(=O)c2ccccc2C1=O` [2-Methoxynaphthoquinone], for which the normalised indicator fluorescence in assay [1] (setting [7]) is 1.19; in assay [1] (setting [8]), 1.12.

On to `O=C(COc1ccc(Cl)cc1)NC1CCC(NC(=O)COc2ccc(Cl)cc2)CC1` (stereo not drawn), for which the normalised indicator fluorescence in assay [1] (setting [7]) was determined as 1.05; in assay [1] (setting [8]), 0.94.

Take `CC(C)=CCC[C@](C)(O[C@@H]1O[C@H](CO)[C@@H](O)[C@H](O)[C@H]1O)[C@H]1CC[C@]2(C)[C@@H]1[C@H](O)C[C@@H]1[C@@]3(C)CC[C@H](O)C(C)(C)[C@@H]3[C@@H](O[C@@H]3O[C@H](CO)[C@@H](O)[C@H](O)[C@H]3O[C@@H]3OC[C@@H](O)[C@H](O)[C@H]3O)C[C@]12C` [Notoginsenoside R1]: the normalised indicator fluorescence in assay [1] (setting [7]) turned out to be 1.23; in assay [1] (setting [8]), 1.26.

As to `COc1ccc2c(c[n+](C)c3c4cc5c(cc4ccc23)OCO5)c1OC` [Chelerythrine chloride], the normalised indicator fluorescence in assay [1] (setting [7]) is 1.46; in assay [1] (setting [8]), 0.807; in assay [2] (setting [7]), 0.626; in assay [2] (setting [8]) it was 0.656; in assay [3] (setting [7]), 0.586; in assay [3] (setting [8]), 0.724. In addition, the normalised indicator fluorescence in assay [4] (setting [7]) was determined as 0.568; in assay [4] (setting [8]), 0.592; in assay [5] (setting [7]), 1.01; in assay [5] (setting [8]) it was 1.02; in assay [6] (setting [7]) it was 0.335; in assay [6] (setting [8]), 0.494.

Take `COc1nccnc1NS(=O)(=O)c1ccc(NC(=O)/C=C/c2ccc([N+](=O)[O-])s2)cc1` [Necrosulfonamide]: the normalised indicator fluorescence in assay [1] (setting [7]) was 1.16; in assay [1] (setting [8]), 0.996.

In the case of `CCNC(=O)c1noc(-c2cc(Cl)c(O)cc2O)c1-c1ccc(OC)cc1`, the normalised indicator fluorescence in assay [1] (setting [7]) was determined as 1.27; in assay [1] (setting [8]), 1.43.

Turning to `C[C@H]1Oc2cc(cnc2N)-c2c(nn(C)c2C#N)CN(C)C(=O)c2ccc(F)cc21` [Lorlatinib], the normalised indicator fluorescence in assay [1] (setting [7]) is 1.13; in assay [1] (setting [8]) it was 1.23.

With `COc1ccc(-c2coc3cc(O)ccc3c2=O)cc1O` [Calycosin], the normalised indicator fluorescence in assay [1] (setting [7]) worked out at 1.4; in assay [1] (setting [8]), 1.09.

Turning to `O=C(O)/C=C/c1ccc(Cn2ccnc2)cc1` [Ozagrel hydrochloride], the figures for the normalised indicator fluorescence in assay [1] (setting [7]) and in assay [1] (setting [8]) were 1.1 and 1.09, respectively.

With `CN1CCN(c2ccc(C(=O)Nc3n[nH]c4ccc(Cc5cc(F)cc(F)c5)cc34)c(NC3CCOCC3)c2)CC1` [Entrectinib], the values for the normalised indicator fluorescence in assay [1] (setting [7]) and in assay [1] (setting [8]) were 1.16 and 1.39, respectively.

Regarding `CNC(=O)c1ccc(C)c(-n2c(C)cc(OCc3ccc(F)cc3F)c(Br)c2=O)c1`, the normalised indicator fluorescence in assay [1] (setting [7]) was found to be 1.01; in assay [1] (setting [8]), 1.07.

For `COc1ccc([C@@H]2OC[C@H]3[C@@H]2CO[C@@H]3c2ccc(O[C@@H]3O[C@H](CO)[C@@H](O)[C@H](O)[C@H]3O)c(OC)c2)cc1OC` [Forsythin], the normalised indicator fluorescence in assay [1] (setting [7]) is 1.1; in assay [1] (setting [8]), 1.16.

For `C[C@@H]1O[C@@H](O[C@H]2[C@H](Oc3cc(O)c4c(c3)O[C@H](c3ccc(O)cc3)CC4=O)O[C@H](CO)[C@@H](O)[C@@H]2O)[C@H](O)[C@H](O)[C@H]1O` [Naringin], the figures for the normalised indicator fluorescence in assay [1] (setting [7]) and in assay [1] (setting [8]) were 1.14 and 1.13, respectively.

Regarding `Cc1oncc1C(=O)Nc1ccc(C(F)(F)F)cc1` [Leflunomide], the normalised indicator fluorescence in assay [1] (setting [7]) is 1.07; in assay [1] (setting [8]), 1.12.

For the compound `COc1ccc(C2CC(=O)c3c(O)cc(OC4OC(COC5OC(C)C(O)C(O)C5O)C(O)C(O)C4O)cc3O2)cc1OC` (stereo not drawn) [Methyl hesperidin], the normalised indicator fluorescence in assay [1] (setting [7]) came to 1.08; in assay [1] (setting [8]), 1.37.

For the compound `CC1=CC(=O)c2c(O)cccc2C1=O` [Plumbagin], the normalised indicator fluorescence in assay [1] (setting [7]) worked out at 1.22; in assay [1] (setting [8]) it was 1.02; in assay [2] (setting [7]), 1.02; in assay [2] (setting [8]), 1.01; in assay [3] (setting [7]), 0.979; in assay [3] (setting [8]), 0.979. For the same compound, the normalised indicator fluorescence came to 1.02 in assay [4] (setting [7]); 1.05 in assay [4] (setting [8]); 1.17 in assay [5] (setting [7]); 1.15 in assay [5] (setting [8]); 0.922 in assay [6] (setting [7]); 1.01 in assay [6] (setting [8]).

Regarding `C[C@@H]1O[C@@H](Oc2c(-c3cc(O)c(O)c(O)c3)oc3cc(O)cc(O)c3c2=O)[C@H](O)[C@H](O)[C@H]1O` [Myricetrin], the normalised indicator fluorescence in assay [1] (setting [7]) stood at 0.999; in assay [1] (setting [8]) it was 1.07.

For `O=C1CCc2ccccc2C1` [Beta-Tetralone], the normalised indicator fluorescence in assay [1] (setting [7]) amounted to 1.19; in assay [1] (setting [8]), 1.2.

Regarding `Nc1c(Br)cc(Br)cc1CN[C@H]1CC[C@H](O)CC1` [Ambroxol], the normalised indicator fluorescence is 0.985 in assay [1] (setting [7]) and 0.984 in assay [1] (setting [8]).

As to `O=C1C[C@@H](c2ccc(O)cc2)Oc2cc(O)cc(O)c21` [Naringenin], the normalised indicator fluorescence amounted to 1.03 in assay [1] (setting [7]) and 1.12 in assay [1] (setting [8]).

Regarding `CC(=O)c1ccc(S(=O)(=O)NC(=O)NC2CCCCC2)cc1` [Acetohexamide], the normalised indicator fluorescence is 0.998 in assay [1] (setting [7]) and 1.12 in assay [1] (setting [8]).

In the case of `CC(C)c1cc(-c2n[nH]c(=O)n2-c2ccc3c(ccn3C)c2)c(O)cc1O` [Ganetespib], the normalised indicator fluorescence was found to be 1.26 in assay [1] (setting [7]) and 1.28 in assay [1] (setting [8]).

`Cc1cc(C(C)(C)C)c(O)c(C(C)(C)C)c1`: the normalised indicator fluorescence worked out at 1.26 in assay [1] (setting [7]) and 1.23 in assay [1] (setting [8]).

As for `CC(=O)CCCCn1c(=O)c2c(ncn2C)n(C)c1=O` [Pentoxifylline], the figures for the normalised indicator fluorescence in assay [1] (setting [7]) and in assay [1] (setting [8]) were 1.23 and 1.05, respectively.

With `Oc1cc(O)c2c(c1)O[C@H](c1ccc(O)c(O)c1)[C@@H](O)C2` [Cianidanol], the normalised indicator fluorescence in assay [1] (setting [7]) is 1.39; in assay [1] (setting [8]), 1.17.

Take `O=c1c(O)c(-c2cc(O)c(O)c(O)c2)oc2cc(O)cc(O)c12` [Myricetin]: the normalised indicator fluorescence in assay [1] (setting [7]) stood at 0.808; in assay [1] (setting [8]) it was 0.0645.

With `Cc1c(C)c2c(c(C)c1O)CC[C@@](C)(CCC[C@H](C)CCC[C@H](C)CCCC(C)C)O2` [Vitamin E], the values for the normalised indicator fluorescence in assay [1] (setting [7]) and in assay [1] (setting [8]) were 1.07 and 1.16, respectively.
